# Laboratory results taken from PubChem BioAssay (NCI).
# Compounds without any hit were thinned out: in the full panel of roughly 79,000, 15% have a hit. Values without a mark were called inactive. The source made the active and inactive calls. Cut-off read from the data, not from the text of the source: active = growth inhibition above about 70%; inactive = the rest.
# Columns and labels:
# [1] = NCI Yeast Anticancer Drug Screen. Data for the rad50 strain (AID 155);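 note: 0% = growth of vehicle-only cultures of the same strain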; settings: S. cerevisiae rad50 strain growth inhibition, hits give high values
# Method in brief: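 Relative growth inhibition (compound vs vehicle) was measured in yeast with a defined repair-gene alteration.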
# [2] = NCI Yeast Anticancer Drug Screen. Data for the mec2-1 strain (AID 157); settings: S. cerevisiae mec2-1 strain, hits give high values
# Method in brief: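 Test agents were screened against the mec2-1 yeast strain, with defined DNA repair or cell cycle alteration. Growth was scored as inhibition against vehicle-only controls.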
# [3] = NCI Yeast Anticancer Drug Screen. Data for the sgs1 mgt1 strain (AID 161);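 note: 0% = growth of cultures given vehicle only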; settings: S. cerevisiae sgs1 mgt1 strain, hits give high values
# Method in brief: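 Inhibition of yeast growth, normalised to vehicle-treated controls, is reported for a strain bearing genetic alterations in DNA damage repair.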
# [4] = NCI Yeast Anticancer Drug Screen. Data for the cln2 rad14 strain (AID 165);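 note: 0% = growth equal to vehicle treated cultures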; settings: S. cerevisiae cln2 rad14 strain, hits give high values
# Method in brief: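 Growth of compound-exposed yeast (cln2 rad14 genotype) measured and expressed as inhibition relative to vehicle.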
# [5] = NCI Yeast Anticancer Drug Screen. Data for the bub3 strain (AID 167); settings: S. cerevisiae bub3 mutant strain, hits give high values
# Method in brief: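 Screening used yeast with an engineered genetic alteration affecting cell cycle control. Compound-exposed cultures were compared with vehicle cultures, and reduced growth was taken as inhibition.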
# [6] = NCI Yeast Anticancer Drug Screen. Data for the mlh1 rad18 strain (AID 175); settings: S. cerevisiae mlh1 rad18 strain growth inhibition, hits give high values
# Method in brief: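 In this whole-cell yeast screen, a strain with altered DNA damage repair is challenged with compound, and its growth is measured against matched vehicle-treated controls.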
# [7] = at 5.0 µM (retest, dose inferred, filed as 0.5)
# [8] = at 50.0 µM (retest, dose inferred, filed as 5.0)
SMILES,"growth inhibition [1, 7]","growth inhibition [1, 8]",growth inhibition ([1]; at 50.0 µM),"growth inhibition [2, 7]","growth inhibition [2, 8]",growth inhibition ([2]; at 50.0 µM),"growth inhibition [3, 7]","growth inhibition [3, 8]",growth inhibition ([3]; at 50.0 µM),"growth inhibition [4, 7]","growth inhibition [4, 8]",growth inhibition ([4]; at 50.0 µM),"growth inhibition [5, 7]","growth inhibition [5, 8]",growth inhibition ([5]; at 50.0 µM),"growth inhibition [6, 7]","growth inhibition [6, 8]",growth inhibition ([6]; at 50.0 µM)
C1=C(CC2=C[P+](c3ccccc3)(c3ccccc3)C=C(c3ccccc3)O2)OC(c2ccccc2)=C[P+]1(c1ccccc1)c1ccccc1,17%,96% (active),87.4% (active),8%,98% (active),88% (active),35%,98% (active),86.2% (active),25%,98% (active),85.4% (active),32%,98% (active),90.5% (active),6%,95% (active),90.8% (active)
CC(NNC(=S)N1CCCC1)c1cc2ccccc2cn1 (stereo not given),30%,99% (active),89.2% (active),38%,99% (active),90.8% (active),62%,98% (active),90.8% (active),66%,96% (active),90.3% (active),64%,98% (active),88.2% (active),34%,98% (active),92.2% (active)
CCCCCCCCCCNC(=O)C[n+]1cccc(C(=O)Nc2ccccc2)c1,4%,99% (active),99.7% (active),10%,100% (active),99.8% (active),-13%,100% (active),99.9% (active),3%,99% (active),99.2% (active),-1%,99% (active),99.6% (active),28%,100% (active),99.8% (active)
COc1ccc([N+](=O)[O-])cc1Nc1c2ccccc2nc2ccccc12,6%,69%,80.8% (active),17%,70% (active),64.2%,0%,58%,49%,-2%,-16%,37.5%,-1%,49%,46.5%,1%,6%,41%
N#CN=[N+]([O-])c1ccc(C(=O)O)cc1,80% (active),89% (active),91.5% (active),87% (active),93% (active),93.8% (active),96% (active),91% (active),91.3% (active),99% (active),84% (active),91.6% (active),96% (active),87% (active),91.5% (active),96% (active),89% (active),90.9% (active)
CC(=O)OC1=CC(n2cc(F)c(=O)[nH]c2=O)OC(C)C1=O (stereo not given),23%,58%,69.7%,13%,85% (active),88.4% (active),24%,64%,86.5% (active),19%,4%,37.5%,15%,-13%,62.1%,20%,57%,51.7%
S=C(N/N=C(/c1ccccc1)c1ccccn1)Nc1ccccc1,2%,90% (active),84.3% (active),14%,95% (active),73.5% (active),20%,95% (active),85.3% (active),-9%,94% (active),60.4%,2%,93% (active),76.2% (active),13%,94% (active),90% (active)
CC(C)(C)CC(C)(C)NCc1cc(Cl)cc(Cc2cc(Cl)ccc2O)c1O,10%,97% (active),28.9%,9%,98% (active),46%,8%,98% (active),48.7%,-4%,94% (active),16.8%,4%,98% (active),20.4%,19%,98% (active),78.7% (active)
N#C/C(=C\NC(=S)Nc1cc(Cl)ccc1Cl)c1nc2ccccc2s1,21%,25%,34.2%,7%,21%,15.1%,2%,4%,10.1%,20%,29%,39.6%,7%,19%,37.4%,21%,12%,27.1%
CC(C)(C)SC(=O)C1(C)OC1c1ccc([N+](=O)[O-])cc1 (stereo not given),-6%,45%,53%,-4%,-3%,67.8%,-5%,51%,62.3%,5%,-2%,-20.8%,0%,13%,29.8%,-5%,49%,79.8% (active)
